We go through 40 compounds from PubChem BioAssay (EPA / NIEHS).

Calls of active or inactive are those of the source. Rule for the calls: active = hit-call score of the fitted dose curve at least 0.9, where 1 is the maximum; inactive = score below 0.9.

A short description of the assay: ATG_M_61_CIS: Attagene CIS-FACTORIAL HepG2 Assay for M61 Transcription Factor (Internal Marker) (AID 2282937). Conditions: HepG2 Attagene CIS-FACTORIAL M61 internal marker reporter; actives raise or lower the signal. Here is the method: ATG_CIS is a cell-based, multiplexed-readout assay that uses HepG2, a human liver cell line, with measurements taken at 24 hours after chemical dosing in a 24-well plate.ATG_M_61_CIS is one of 52 assay component(s) measured or calculated from the ATG_CIS assay. It is designed to make measurements of mRNA induction, a form of inducible reporter, as detected with fluorescence intensity signals by Reverse transcription polymerase chain reaction (RT-PCR) and Capillary electrophoresis technology.Data from the assay component ATG_M_61_CIS was analyzed into 1 assay endpoint. This assay endpoint, ATG_M_61_CIS, was analyzed with bidirectional fitting relative to DMSO as the negative control and baseline of activity. Using a type of inducible reporter, measures of mRNA for gain or loss-of-signal activity can be used to understand the background control at the transcription factor-level as they relate to the gene . Furthermore, this assay endpoint can be referred to as a secondary readout, because this assay has produced multiple assay endpoints where this one serves a background control function. To generalize the intended target to other relatable targets, this assay endpoint is annotated to the background measurement intended target family, where the subfamily is internal marker.
Human liver HepG2 cells are transiently transfected with multiple reporter transcription units (MRTUs) in 6-well plates using FuGene 6 reagent (Roche; 3 ml FuGene/1 mg DNA). The MRTU constructs are regulated by a cis-regulating element (promoter). […] A major difference between the CIS and TRANS system is that in CIS activities of endogenous TFs are measured, whereas the TRANS assay evaluates changes in activities of exogenous, chimeric NR-Gal4 proteins. […] At the end of 24 hour incubation, total RNA was isolated using TriZol reagent (Invitrogen). The isolated RNA is then reverse-transcribed using oligo(dT) primer and Mo-MLV reverse transcriptase (Invitrogen) with DNAse I (Ambion) treatment for 30 min. The one-tenth of the produced cDNA was amplified by PCR using Taq DNA polymerase (Invitrogen) and two reporter sequence-specific primers. The PCR products were fluorescently labeled by primer extension with 6-arboxyfluorescein (6-FAM) 5'-labeled reporter sequence-specific primer (2 min at 95 C, 20 s at 68 C and 10 min at 72 C) and these products were digested with 5U of HpaI (New England Biolabs) for 2h at 37 C. The fragments were purified using Qiaquick PCR columns (Qiagen), analyzed on an ABI 3130xL genetic analyzer (Applied Biosystems) with peak positions identified by using a set of X-rhodamine (ROX)-labeled MapMarker1000 molecular weight standards (BioVentures). The raw capillary electrophoresis data was processed using Attagraph software (Attagene).
On to `COC(=O)c1ccccc1C(=O)OC`, for which the call was inactive.
Turning to `COC(=O)N(OC)c1ccccc1COc1ccn(-c2ccc(Cl)cc2)n1`, the outcome was inactive.
Regarding `CCCC1COC(Cn2cncn2)(c2ccc(Cl)cc2Cl)O1` (stereo not given), the outcome was inactive.
Take `COC(=O)C=C(C)OP(=O)(OC)OC`: the compound was called inactive.
On to `COc1cnc(OC)n2nc(NS(=O)(=O)c3c(OCC(F)F)cccc3C(F)(F)F)nc12`, for which the outcome was inactive.
As to `CCOC(=O)CC(SP(=S)(OC)OC)C(=O)OCC` (stereo not given), the compound was classed as inactive.
Regarding `CON(C)C(=O)Nc1ccc(Cl)c(Cl)c1`, the compound was classed as inactive.
On to `O=C(O)c1nc(Cl)ccc1Cl`, for which the result was inactive.
Then `CCOc1cc(Oc2ccc(C(F)(F)F)cc2Cl)ccc1[N+](=O)[O-]`, with “inactive”; and `N#Cc1nn(-c2c(Cl)cc(C(F)(F)F)cc2Cl)c(N)c1S(=O)C(F)(F)F` (stereo not given), with “inactive”; and `CO/C=C(/C(=O)OC)c1ccccc1Oc1cc(Oc2ccccc2C#N)ncn1`, with “inactive”.
Regarding `CN(C)C(=S)SSC(=S)N(C)C`, the compound was called inactive.
In the case of `COC(=O)C(C)Oc1ccc(Oc2ccc(Cl)cc2Cl)cc1` (stereo not given), the call was inactive.
With `Cc1ccc(-c2c(Cl)nc(C#N)n2S(=O)(=O)N(C)C)cc1`, the compound was classed as inactive.
On to `CCCCC(CC)COC(=O)c1ccccc1C(=O)OCC(CC)CCCC` (stereo not given), for which the outcome was inactive.
With `CCOP(=S)(OCC)SCn1c(=O)oc2cc(Cl)ccc21` the entry was “inactive”; with `CCON=C(CC)C1=C(O)CC(c2c(C)cc(C)cc2C)CC1=O` (stereo not given), “inactive”; with `CC(Oc1ccc(Cl)cc1Cl)C(=O)O` (stereo not given), “inactive”.
For `CC(C)C1(C)N=C(c2nc3ccccc3cc2C(=O)O)NC1=O` (stereo not given), the call was inactive.
Regarding `COP(=S)(OC)Oc1nc(Cl)c(Cl)cc1Cl`, the result was inactive.
As for `CNC(=O)ON=CC(C)(C)SC`, the outcome was inactive.
For the compound `N#Cc1cc(Br)c(O)c(Br)c1`, the outcome was inactive.
`CCOC(=O)C(Cl)Cc1cc(-n2nc(C)n(C(F)F)c2=O)c(F)cc1Cl` (stereo not given): the compound was classed as inactive.
In the case of `CCCCNC(=O)n1c(NC(=O)OC)nc2ccccc21`, the call was inactive.
As for `Cc1cc(Cl)ccc1OCC(=O)O`, the call was inactive.
Then `COc1nc(C)nc(NC(=O)NS(=O)(=O)c2ccccc2Cl)n1`, with “inactive”.
As to `OC(c1ccc(Cl)cc1)(c1cncnc1)c1ccccc1Cl` (stereo not given), the call was inactive.
For the compound `COc1ccc(C(c2ccc(OC)cc2)C(Cl)(Cl)Cl)cc1`, the result was inactive.
As for `CCc1nn(C)c(C(=O)NCc2ccc(C(C)(C)C)cc2)c1Cl`, the outcome was inactive.
As for `CC(C)Oc1cc(-n2nc(C(C)(C)C)oc2=O)c(Cl)cc1Cl`, the outcome was inactive.
Consider `C=CCC1=C(C)[C@@H](OC(=O)[C@@H]2[C@@H](C=C(C)C)C2(C)C)CC1=O`, for which the outcome was inactive.
Take `O=C(Nc1ccccc1)Nc1ccnc(Cl)c1`: the compound was called inactive.
With `COc1nc(C)nc(NC(=O)NS(=O)(=O)c2ccccc2CCC(F)(F)F)n1`, the call was inactive.
In the case of `Fc1ccc(Oc2ccnc3cc(Cl)cc(Cl)c23)cc1`, the result was inactive.
Turning to `CS/C(C)=N/OC(=O)N(C)SN(C)C(=O)O/N=C(\C)SC`, the result was inactive.
Turning to `CC(C)(C)c1ccc(CSc2cnn(C(C)(C)C)c(=O)c2Cl)cc1`, the compound was classed as inactive.
Regarding `CC1COC(Cn2cncn2)(c2ccc(Oc3ccc(Cl)cc3)cc2Cl)O1` (stereo not given), the compound was classed as inactive.
As for `Cc1c(F)c(F)c(COC(=O)C2C(/C=C(\Cl)C(F)(F)F)C2(C)C)c(F)c1F` (stereo not given), the result was inactive.
Then `CCNc1nc(Cl)nc(NCC)n1`, with “inactive”; and `CCCCNC(=O)OCC#CI`, with “inactive”.
